Source: PubChem BioAssay (NCI)
Where “and” joins values, the source holds several entries; their conditions need not be identical. Identical values can stand only once. About 79,000 compounds went through this panel and 15% of them were active in at least one assay; those are over-represented in the sample as a whole. Unmarked numbers belong to inactive results. Calls of active or inactive are those of the source. Cut-off read from the data, not from the text of the source: active = growth inhibition above about 70%; inactive = the rest.

Experiments:
[1] = NCI Yeast Anticancer Drug Screen. Data for the rad50 strain (AID 155);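 note: 0% = growth of vehicle-only cultures of the same strain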; conditions: S. cerevisiae rad50 strain growth inhibition, active compounds read high; at 50.0 µM unless noted
How it was run: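 Inhibition values express reduced yeast growth in compound-treated cultures relative to vehicle-treated controls.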

[2] = NCI Yeast Anticancer Drug Screen. Data for the mec2-1 strain (AID 157); conditions: S. cerevisiae mec2-1 strain, active compounds read high; at 50.0 µM unless noted
How it was run: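 Using mec2-1 yeast: add compound, measure growth, express inhibition versus vehicle-treated cultures.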

[3] = NCI Yeast Anticancer Drug Screen. Data for the sgs1 mgt1 strain (AID 161);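 note: 0% = growth of cultures given vehicle only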; conditions: S. cerevisiae sgs1 mgt1 strain, active compounds read high; at 50.0 µM unless noted
How it was run: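 Compounds are added to genetically altered yeast, and growth is compared with cultures given vehicle alone to give percent inhibition.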

[4] = NCI Yeast Anticancer Drug Screen. Data for the cln2 rad14 strain (AID 165);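 note: 0% = growth equal to vehicle treated cultures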; conditions: S. cerevisiae cln2 rad14 strain, active compounds read high; at 50.0 µM unless noted
How it was run: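 Yeast strain cln2 rad14, bearing defects in cell cycle control and DNA repair, serves as the test system; values reflect growth inhibition compared with vehicle.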

[5] = NCI Yeast Anticancer Drug Screen. Data for the bub3 strain (AID 167); conditions: S. cerevisiae bub3 mutant strain, active compounds read high; at 50.0 µM unless noted
How it was run: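 Steps: expose the mutant yeast strain to compound; grow alongside vehicle-treated cultures; measure growth; express inhibition against the vehicle cultures.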

[6] = NCI Yeast Anticancer Drug Screen. Data for the mlh1 rad18 strain (AID 175); conditions: S. cerevisiae mlh1 rad18 strain growth inhibition, active compounds read high; at 50.0 µM unless noted
How it was run: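 Steps: expose repair-defective yeast to compound; measure growth; express inhibition against vehicle-treated controls.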

| Structure (SMILES) | growth inhibition [1] | growth inhibition [2] | growth inhibition [3] | growth inhibition [4] | growth inhibition [5] | growth inhibition [6] |
| --- | --- | --- | --- | --- | --- | --- |
| Clc1ccc(/C=C/c2nc(Cl)c(-c3ccc(Cl)cc3)c(Cl)n2)cc1 | -15.2% | -18.8% | -3.1% | 14.3% | -23.8% | 5.3% |
| Clc1ccc(C2ON=C(c3ccccc3)N2C23CC4CC(CC(C4)C2)C3)cc1Cl (centres undefined) | 5.65% | -17.6% | 2.8% | -20% | -7.9% | -1% |
| Nc1ccc2c(O)cc(S(=O)(=O)O)cc2c1 | 39% and 26.9% | 5.1% and 0.25% | 4.5% and -20.9% | -29.1% and -73% | 19.6% and 4.85% | 3.7% and 10.4% |
| CC1Nc2ccccc2C1C (centres undefined) | -35.2% | -49% | -62.1% | 7.05% | -59.6% | -12.5% |
| O=[N+]([O-])c1ccccc1S(=O)(=O)c1cccc2c1NCCC2 | 33.8% | 12.3% | 33.5% | 31.4% | 48% | 46.9% |
| COc1cc(C2NC(C(=O)O)CS2)cc(OC)c1OC (centres undefined) | -22.4% | -14.7% | 0.5% | -19.1% | -9.2% | -5.85% |
| CC1=Nc2ccc([N+](=O)[O-])cc2C1(C)C | -0.35% | 5.1% | -7.55% | -2.15% | -16.1% | -5.45% |
| O=C(CCCCl)N1CCCCCC1 | -5.25% | 11.6% | -17.5% | -37% | 15.1% | 5.7% |
| CCCC1([N+](=O)[O-])c2ccccc2-c2ccc([N+](=O)[O-])cc21 (centres undefined) | 20.4% | 7.9% | 22.4% | 11% | 46.1% | 49.7% |
| COc1ccc(C(c2ccc(OC)cc2)N2C(=O)CCC2C(=O)O)cc1 (centres undefined) | -28.6% | 21.2% | -48.8% | 17.1% | -1% | -12.6% |
| Fc1ccccc1C1SCc2nc3cc4ccccc4cc3n21 (centres undefined) | -33.6% | -17.8% | 0.95% | -1.45% | -0.95% | 40% |
| O=c1oc(-c2ccc([N+](=O)[O-])cc2)nc2cc(Cl)ccc12 | 17.8% | 9.15% | 44.7% | 8.85% | 44.9% | 18.6% |
| COc1ccc(/C(C)=N/N=C\c2cc(OC)c(OC)c(OC)c2)cc1 | 6.95% | 3.15% | -10.8% | 14.8% | 83.2% (active) | 8.2% |
| Cc1nc2c(=O)[nH]c(=O)[nH]c2s1 | -12.6% | 5.05% | -4.2% | -12% | -7.5% | -8.6% |
| Cc1onc(-c2ccccc2)c1C(C)(O)c1ccccc1 (centres undefined) | 12.8% | 11.2% | 16.6% | -17.9% | 18.2% | 5.7% |
| Cc1c(CC#N)cc(C)c2c3c([nH]c12)-c1ccccc1CC3 | 35.5% | 35.2% | 44% | 11.8% | 37.5% | 18.9% |
| COCN1C(=N)C(C(=O)OC(C)(C)C)=C2C=C(O)C=CC21C (centres undefined) | -4.5% | 14.7% | -23.4% | 9.1% | 22.2% | 2.55% |
| CCCOCC[N+](C)(C)C | 1.65% | -21.9% | 8.65% | -34.5% | -8.9% | -8.9% |
| CC(C)=CCCC(C)CCOc1cccc(C)c1 (centres undefined) | 3.65% | 8.3% | -6.95% | -37.5% | 11.6% | 1.2% |
| COC(=O)C(=O)c1c(C(=O)OC)nc2nnc(N)n2c1-c1cccc([N+](=O)[O-])c1 | 23.6% | -4.35% | 3.1% | 17.3% | 12.4% | 18% |

| Structure (SMILES) | growth inhibition [1] | growth inhibition [2] | growth inhibition [3] | growth inhibition [4] | growth inhibition [5] | growth inhibition [6] |
| --- | --- | --- | --- | --- | --- | --- |
| Cc1ccc(OCC2OC(n3cnc4c(Cl)ncnc43)CC2Oc2ccc(C)cc2)cc1 (centres undefined) | -1.2% and 20.8% | -10.2% and 3.5% | 0.05% and 45% | -6.6% and 15.3% | -5.6% and 34% | -32.6% and -25.1% |
| CC(=O)OC(C(N)=O)c1ccccc1 (centres undefined) | -0.7% | -0.7% | -3.3% | -9.7% | 3.45% | -2.95% |
| CCOC(=O)c1ccc2c(c1)C(=O)c1cc([N+](=O)[O-])ccc1-2 | 2.85% | 13.2% | 4.8% | 10.6% | 26.7% | 23.1% |
| CN(CCO)c1ccccc1 | -12.3% | -14.8% | -40.4% | -17.9% | -48.4% | -8% |
| O=S(=O)(c1ccc(Cl)cc1)S(=O)(=O)c1ccc(Cl)cc1 | 18.8% | 8.5% | 8.6% | -18.4% | 4.5% | 10.4% |
| CC(=O)C[n+]1ccccc1 | -9.85% | -9% | -1.75% | 3.75% | 15.6% | 14.2% |
| CN(C)CCCNC(=O)N/N=C/c1ccccc1 | 13.9% | -13.8% | -13.8% | -6.3% | -39.7% | -21.1% |
| Cc1cc(C)c(C(=O)Cc2ccccc2)c(C)c1 | 18.4% | 15.6% | 20.2% | 12.4% | 11.4% | 9.45% |
| C=C1CC(COc2ccc3c(C)c(Cl)c(=O)oc3c2)(c2ccccc2)OC1=O (centres undefined) | 19% | 20.4% | 40% | 37.5% | 18.8% | 37.6% |
| NC(CC(=O)c1ccccc1NC=O)C(=O)O (centres undefined) | 8.85% | -1.4% | -9.95% | -48.6% | -0.95% | 3.25% |
| O=C(O)c1cscc1Cc1cccs1 | 0.05% | -13.7% | -43.6% | -30.6% | -76% | 13.7% |
| O=C(Cc1ccccc1)SC(=O)Cc1ccccc1 | -0.05% | 28.8% | 18.6% | -8.9% | 39.4% | 10% |
| Nc1ncnc2c1ncn2C1OC(CO)C(NC(=O)C(N)Cc2ccccc2)C1O (centres undefined) | 7.2% | -4.7% | -2.8% | -32.3% | 2.15% | -9.5% |
| O=C1CSC(c2ccccc2Cl)N1N1C(=O)CSC1c1ccccc1Cl (centres undefined) | 32.4% | 19.2% | 28.1% | 27.5% | 24.3% | 28.1% |
| CC(=O)c1ccc(Cl)cc1Cl | -12.4% | -11.8% | -3.7% | -6.65% | -13.3% | -38.5% |
| CCOC(=O)C1=C(C)NC(c2ccco2)=C(C#N)C1c1cccc([N+](=O)[O-])c1 (centres undefined) | 59.8% | 33.4% | 66% | 68.7% | 63.6% | 70.8% (active) |
| O=C(Nc1ccc(Cl)cc1)NC1OC(=O)C(Cl)=C1Cl (centres undefined) | 23.4% | 9.3% | 8.55% | -17.9% | 3.5% | 23.1% |
| CCCC(C)C(C(=O)OCC)C(=O)OCC (centres undefined) | 2.6% and -5.35% | -14.5% and -5.6% | -9.85% and 10.9% | 21.5% and -17.4% | -11.3% and -14% | -15.3% and -7.4% |
| Clc1cccc(Nc2ncnc3nc[nH]c23)c1 | 7.15% | 0.25% | 5.1% | -12.2% | -12.9% | 0.5% |
